# Results published in PubChem BioAssay.
# Calls of active or inactive are those of the source.
# Tests used:
# [1] = binders of probe aFSTL3 on microarray, primary screen, stem cell growth factor project, biochemical, small-molecule microarray, fluorescence 635/667 (AID 1064); details: higher = more signal;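 note: measures binding of the biotinylated anti-FSTL3 antibody to printed compounds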
# [2] = binders from COS7 lysate, DM2A8 probe, primary screen, torsin A project, cell lysate, small-molecule microarray, fluorescence 635/667 (AID 1065); details: higher = more signal, COS7 lysate expressing mutant human TOR1A
# [3] = binders of probe aFGF2 on microarray, primary screen, stem cell growth factor project, biochemical, small-molecule microarray, fluorescence 635/667 (AID 1067); details: higher = more signal;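 note: measures binding of biotinylated aFGF2 protein to printed compounds on slides; z-score merges feature fluorescence and signal-to-noise across triplicate slides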
# [4] = binders of probe aFGF10 on microarray, primary screen, stem cell growth factor project, biochemical, small-molecule microarray, fluorescence 635/667 (AID 1071); details: higher = more signal;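 note: score merges 667 nm spot intensity and signal to noise from triplicate slides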
# [5] = target: Neurogenic locus notch homolog protein 2 (Homo sapiens) (UniProt Q04721); experiment: Notch2 binders on small-molecule microarrays, primary screen, biochemical, small-molecule microarray, 635 nm fluorescence, stem cell growth factors (AID 1073); details: Notch2 binding, higher = more signal
# Chain of Neurogenic locus notch homolog protein 2 (Homo sapiens) (Q04721 whole entry, looked up, canonical isoform): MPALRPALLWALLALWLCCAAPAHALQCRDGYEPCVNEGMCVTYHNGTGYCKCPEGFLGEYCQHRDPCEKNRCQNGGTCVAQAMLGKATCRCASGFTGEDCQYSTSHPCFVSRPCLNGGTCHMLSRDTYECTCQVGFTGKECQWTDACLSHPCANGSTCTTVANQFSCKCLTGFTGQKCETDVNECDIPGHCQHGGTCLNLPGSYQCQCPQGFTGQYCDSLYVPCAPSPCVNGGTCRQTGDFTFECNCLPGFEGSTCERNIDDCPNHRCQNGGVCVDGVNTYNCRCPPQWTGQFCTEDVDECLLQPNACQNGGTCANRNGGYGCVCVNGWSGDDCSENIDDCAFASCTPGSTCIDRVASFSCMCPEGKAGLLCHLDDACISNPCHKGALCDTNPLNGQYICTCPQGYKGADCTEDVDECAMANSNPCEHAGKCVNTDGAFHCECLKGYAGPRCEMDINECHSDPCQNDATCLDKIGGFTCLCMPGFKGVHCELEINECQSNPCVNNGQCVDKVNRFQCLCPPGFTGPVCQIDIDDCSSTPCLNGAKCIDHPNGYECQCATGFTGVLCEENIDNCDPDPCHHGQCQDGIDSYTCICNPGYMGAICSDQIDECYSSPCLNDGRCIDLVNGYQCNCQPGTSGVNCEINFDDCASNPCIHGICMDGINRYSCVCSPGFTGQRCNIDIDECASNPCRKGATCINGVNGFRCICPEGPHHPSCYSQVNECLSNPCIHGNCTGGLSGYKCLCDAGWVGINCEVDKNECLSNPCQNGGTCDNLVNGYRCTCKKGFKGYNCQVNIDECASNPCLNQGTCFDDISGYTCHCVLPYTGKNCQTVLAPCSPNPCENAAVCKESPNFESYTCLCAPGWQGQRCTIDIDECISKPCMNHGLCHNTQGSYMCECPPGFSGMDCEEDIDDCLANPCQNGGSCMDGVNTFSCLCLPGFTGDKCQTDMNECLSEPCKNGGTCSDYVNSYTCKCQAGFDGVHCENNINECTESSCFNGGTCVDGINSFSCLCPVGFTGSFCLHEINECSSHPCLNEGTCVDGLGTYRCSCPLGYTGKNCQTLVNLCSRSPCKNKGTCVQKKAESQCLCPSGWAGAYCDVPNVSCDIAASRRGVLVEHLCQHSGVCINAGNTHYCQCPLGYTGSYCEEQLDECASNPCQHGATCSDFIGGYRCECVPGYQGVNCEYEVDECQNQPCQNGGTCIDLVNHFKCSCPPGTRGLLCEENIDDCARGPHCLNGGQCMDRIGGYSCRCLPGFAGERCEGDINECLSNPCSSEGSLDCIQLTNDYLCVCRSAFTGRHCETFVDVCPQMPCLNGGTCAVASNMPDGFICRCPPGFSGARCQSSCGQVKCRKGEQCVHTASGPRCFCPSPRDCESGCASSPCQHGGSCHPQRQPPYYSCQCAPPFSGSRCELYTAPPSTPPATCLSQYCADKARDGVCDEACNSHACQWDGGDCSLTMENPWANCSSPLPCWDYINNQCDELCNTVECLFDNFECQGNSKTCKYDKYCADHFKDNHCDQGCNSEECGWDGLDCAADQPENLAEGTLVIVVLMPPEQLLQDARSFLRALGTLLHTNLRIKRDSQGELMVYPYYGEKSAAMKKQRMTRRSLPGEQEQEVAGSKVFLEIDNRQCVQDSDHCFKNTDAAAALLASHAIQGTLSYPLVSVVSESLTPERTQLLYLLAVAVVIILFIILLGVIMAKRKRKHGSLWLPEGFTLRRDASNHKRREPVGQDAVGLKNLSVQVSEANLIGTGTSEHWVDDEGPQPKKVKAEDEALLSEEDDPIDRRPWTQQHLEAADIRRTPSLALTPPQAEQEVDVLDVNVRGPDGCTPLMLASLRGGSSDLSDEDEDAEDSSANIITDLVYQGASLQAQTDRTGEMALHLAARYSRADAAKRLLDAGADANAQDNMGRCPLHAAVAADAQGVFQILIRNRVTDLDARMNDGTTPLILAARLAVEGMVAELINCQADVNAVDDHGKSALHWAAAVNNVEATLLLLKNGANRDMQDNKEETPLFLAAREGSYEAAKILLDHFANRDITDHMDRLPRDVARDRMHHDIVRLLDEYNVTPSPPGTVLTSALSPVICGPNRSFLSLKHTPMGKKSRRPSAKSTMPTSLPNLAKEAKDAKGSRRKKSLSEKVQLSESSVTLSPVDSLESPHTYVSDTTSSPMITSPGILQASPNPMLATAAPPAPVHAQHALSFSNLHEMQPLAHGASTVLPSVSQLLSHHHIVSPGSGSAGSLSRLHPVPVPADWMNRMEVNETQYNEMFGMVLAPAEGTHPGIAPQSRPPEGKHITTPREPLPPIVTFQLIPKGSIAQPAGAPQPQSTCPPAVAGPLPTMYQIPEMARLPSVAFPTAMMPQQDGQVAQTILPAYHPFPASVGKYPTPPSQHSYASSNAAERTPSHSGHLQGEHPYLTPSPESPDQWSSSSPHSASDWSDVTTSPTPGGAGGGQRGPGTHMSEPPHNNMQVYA
# [6] = target: Pro-neuregulin-1, membrane-bound isoform (Homo sapiens) (UniProt Q02297); experiment: NRG1 binders on small-molecule microarrays, primary screen, psychiatric disease protein project, biochemical, small-molecule microarray, fluorescence 635/667 (AID 1075); details: NRG1 binding, 635 nm fluorescence, higher = more signal;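 note: score combines 667 nm spot fluorescence with signal to noise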
# Chain of Pro-neuregulin-1, membrane-bound isoform (Homo sapiens) (Q02297 whole entry, looked up, the tested form may be a part, canonical isoform): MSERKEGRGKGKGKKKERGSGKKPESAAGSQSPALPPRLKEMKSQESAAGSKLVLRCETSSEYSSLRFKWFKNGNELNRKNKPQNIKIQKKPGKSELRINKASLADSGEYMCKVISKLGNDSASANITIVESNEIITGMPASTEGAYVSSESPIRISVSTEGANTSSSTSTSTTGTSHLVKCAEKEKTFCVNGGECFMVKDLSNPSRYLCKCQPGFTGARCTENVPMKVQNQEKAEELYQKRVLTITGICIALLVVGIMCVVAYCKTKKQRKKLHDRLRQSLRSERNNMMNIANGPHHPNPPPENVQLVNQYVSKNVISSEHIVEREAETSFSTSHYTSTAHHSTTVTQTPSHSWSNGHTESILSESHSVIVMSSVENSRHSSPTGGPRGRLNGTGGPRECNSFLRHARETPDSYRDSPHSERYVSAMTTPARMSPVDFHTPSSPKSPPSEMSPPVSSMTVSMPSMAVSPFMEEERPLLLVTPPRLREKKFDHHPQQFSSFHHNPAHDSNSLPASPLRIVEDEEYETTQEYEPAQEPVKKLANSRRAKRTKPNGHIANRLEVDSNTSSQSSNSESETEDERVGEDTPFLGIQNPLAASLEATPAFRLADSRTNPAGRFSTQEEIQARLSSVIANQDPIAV
# [7] = test system: Neuregulin-1 EGF-like domain; experiment: binders of neuregulin-1 EGF-like domain, primary screen, biochemical, small-molecule microarray, 635 nm fluorescence (AID 1081); details: small-molecule microarray binding, higher = more signal;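 note: binding of the protein to compounds printed on small-molecule microarray slides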
# [8] = FRG1 promoter luciferase signal modulators, primary screen, FRG1 inhibition for FSHD, cell-based, C2C12 myotubes, firefly/Renilla luciferase, luminescence (AID 1084); details: higher = more signal, called active from +8 up or from −8 down
# [9] = binders of probe aFST on microarray, primary screen, stem cell growth factor project, biochemical, small-molecule microarray, fluorescence 635/667 (AID 1086); details: higher = more signal;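 note: score merges 667 nm fluorescence with signal-to-noise of each printed compound spot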
# [10] = binders of probe aHhip on microarray, primary screen, stem cell growth factor project, biochemical, small-molecule microarray, fluorescence 635/667 (AID 1087); details: higher = more signal;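 note: score merges spot fluorescence at 667nm with spot signal to noise ratio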
# [11] = test system: PRMT1 (protein arginine N-methyltransferase 1); experiment: PRMT1 binders on small-molecule microarrays, primary screen, biochemical, small-molecule microarray, 635 nm fluorescence (AID 1088); details: small-molecule microarray binding, higher = more signal;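 note: binding of Prmt1 protein to compounds spotted on small-molecule microarray slides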
# [12] = yeast growth modulation, basal conditions, primary screen, YJM789 clinical isolate, OD600, 24 h (AID 1089);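 note: growth of clinical yeast isolate S. cerevisiae YJM 789 seeded 1000 cells per well; test concentration not given here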; details: S. cerevisiae YJM789 growth, higher = more signal, called active from +8 up or from −8 down
# [13] = fission yeast growth modulation, primary screen, strain 972, OD600, 24 h, no modulator (AID 1090);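 note: basal condition with compound alone and no growth modifier present; test concentration not given here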; details: S. pombe 972 growth, higher = more signal, called active from +8 up or from −8 down
# [14] = S. cerevisiae growth modulation with rapamycin, primary screen, strain BY4716, OD600, 96 h (AID 1091); details: higher = more signal, called active from +8 up or from −8 down; note: test concentration not given here
# [15] = target: Torsin-1A-interacting protein 2 (Homo sapiens) (UniProt Q8NFQ8); experiment: LULL1 binders on small-molecule microarray, primary screen, cell lysate, human LULL1 lysate, 635/667 nm fluorescence (AID 1092); details: hLULL1 lysate binding, 635 nm fluorescence, higher = more signal;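 note: probe is lysate of COS7 cells overexpressing human LULL1; score merges per-feature 667 nm fluorescence with signal-to-noise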
# Chain of Torsin-1A-interacting protein 2 (Homo sapiens) (Q8NFQ8 whole entry, looked up): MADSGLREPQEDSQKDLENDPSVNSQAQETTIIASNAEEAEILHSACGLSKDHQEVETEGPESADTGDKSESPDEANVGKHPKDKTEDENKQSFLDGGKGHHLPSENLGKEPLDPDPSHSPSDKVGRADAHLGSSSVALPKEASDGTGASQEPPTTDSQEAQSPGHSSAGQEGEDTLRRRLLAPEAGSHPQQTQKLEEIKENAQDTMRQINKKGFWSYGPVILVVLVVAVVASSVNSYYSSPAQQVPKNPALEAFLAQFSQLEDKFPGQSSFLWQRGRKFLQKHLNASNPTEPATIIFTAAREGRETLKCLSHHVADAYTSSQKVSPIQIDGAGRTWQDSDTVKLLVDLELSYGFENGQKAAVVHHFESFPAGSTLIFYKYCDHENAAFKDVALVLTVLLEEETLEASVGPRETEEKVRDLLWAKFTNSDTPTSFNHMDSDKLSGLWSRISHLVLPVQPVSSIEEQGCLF
# [16] = E. coli growth modulation, two-sided OD650, primary screen, E. coli filamentation project, strain DRC41, 24 h (AID 1093); details: OD650, 24 h, higher = more signal, called active from +8 up or from −8 down;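 note: MC1000 strain lacking acrAB efflux and sulA so SOS filamentation is blocked; test concentration not given here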
# [17] = small-molecule microarray binders of probe aLefty2, primary screen, biochemical, biotinylated probe, 635/667 nm fluorescence (AID 1094); details: higher = more signal;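 note: score merges spot fluorescence near 667 nm with spot signal-to-noise ratio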
# [18] = test system: Noggin (protein binding on small-molecule microarray); experiment: Noggin binders on small-molecule microarray, primary screen, biochemical, 635/667 nm fluorescence (AID 1095); details: 635 nm fluorescence, higher = more signal;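 note: score merges 667 nm feature fluorescence with signal to noise over triplicate slides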
# [19] = target: Neurogenic locus notch homolog protein 3 (Homo sapiens) (UniProt Q9UM47); experiment: NOTCH3 binders on small-molecule microarray, primary screen, biochemical, 635/667 nm fluorescence (AID 1096); details: NOTCH3 binding, 635 nm fluorescence, higher = more signal
# [20] = small-molecule microarray binders of probe aEGFR, primary screen, biochemical, biotinylated probe, 635/667 nm fluorescence (AID 1097); details: higher = more signal;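 note: probe is a biotinylated anti-EGFR antibody binding compounds printed on slides; score combines fluorescence near 667 nm and signal to noise of each spot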
SMILES,composite z-score [1],composite z-score [2],composite z-score [3],composite z-score [4],composite z-score [5],composite z-score [6],composite z-score [7],z-score [8],composite z-score [9],composite z-score [10],composite z-score [11],z-score [12],z-score [13],z-score [14],composite z-score [15],z-score [16],composite z-score [17],composite z-score [18],composite z-score [19],composite z-score [20]
O=C1NC(=O)C2C1C=CC(C(O)c1ccco1)N2Nc1ccccn1 (stereo not given),-0.156,-0.156,-0.0907,-0.0923,0.076,-0.0825,1.08,1.41 (inactive),0.055,0.154,0.184,0.493 (inactive),0.652 (inactive),0.637 (inactive),0.147,-0.87 (inactive),-0.121,-0.119,-0.509,-0.0259
CCOC(=O)C1=C[C@@H](c2ccccc2)N(S(=O)(=O)c2ccc(C)cc2)[C@H]1c1ccccc1Cl,-0.508,0.544,0.168,1.1,1.5,0.264,0.857,-3.26 (inactive),0.945,-0.16,1.5,0.849 (inactive),2.19 (inactive),2.48 (inactive),2.8,-0.518 (inactive),0.0935,0.985,1.06,0.153
COc1cccc(/C=C/C=O)c1,0.278,0.187,0.0726,0.505,0.367,-0.437,-0.443,1.02 (inactive),0.375,0.57,0.247,1.95 (inactive),-13.2 (active),-0.144 (inactive),0.205,-0.283 (inactive),0.226,0.137,0.181,0.198
COCCOC(=O)N1C(=O)[C@@]2(c3cc(C#CC4=CCCCC4)ccc31)[C@H](C(=O)N1CCCCCCC1)[C@H]1C(=O)O[C@H](c3ccccc3)[C@H](c3ccccc3)N1[C@@H]2c1ccc(O)cc1,0.804,0.0395,-0.0226,0.119,0.464,-0.215,1.14,-0.472 (inactive),0.409,-0.31,1.56,-1.17 (inactive),0.509 (inactive),0.983 (inactive),2.88,1.53 (inactive),0.295,0.795,0.807,0.0383
C=CCC(OC(C)=O)[C@@H]1[C@@H](N(Cc2ccc(-c3ccccc3)cc2)C(=O)Cc2ccc(F)cc2)c2cc(OCCCO)ccc2N1C(=O)Cc1ccc(OC)cc1 (stereo not given in full),-0.134,0.132,-0.172,0.295,-0.437,0.0936,-0.438,-0.528 (inactive),0.121,-0.175,-0.712,0.111 (inactive),0.278 (inactive),-0.0946 (inactive),0.311,0.245 (inactive),0.0731,-0.128,-0.241,-0.204
CN1C(=O)C2C=CC(C(O)c3cccc4ccccc34)N(N3CCCCC3)C2C1=O (stereo not given),0.827,1.12,-0.0122,0.691,1.48,1.67,1.19,1.09 (inactive),0.785,0.0873,1.55,-0.0899 (inactive),1.13 (inactive),0.579 (inactive),2.86,-1.09 (inactive),0.101,0.354,1.1,0.299
Cc1ccc(S[C@]2(C(=O)NCCCN(C)C)CC(=O)N(C3CCCCC3)[C@@H]2c2ccc(CO)cc2)cc1,0.655,-1.19,-0.0885,-0.418,-0.503,1.43,0.98,-0.404 (inactive),-0.249,-0.132,-0.0316,-0.96 (inactive),-2.22 (inactive),-0.655 (inactive),0.555,0.457 (inactive),0.0321,-0.561,-0.662,-0.106
CC(C)C(=C=CC[C@H](O)c1ccc(OCCO)cc1)C[C@H](O)c1ccccn1,-0.331,-0.0844,-0.129,0.679,-0.0686,0.243,1.28,-0.0915 (inactive),-0.249,-0.0618,1.52,0.758 (inactive),-1.29 (inactive),-0.132 (inactive),1.18,0.714 (inactive),-0.142,1.28,0.481,-0.146
CC(C)Cc1ccc(CN2CC[C@@H](NC(=O)Nc3ccccc3)C2)cc1,-0.0474,-0.0461,-0.173,0.118,-0.3,-0.54,-0.0603,-0.445 (inactive),-0.275,0.0505,-0.785,-21.2 (active),-21.2 (active),-4.26 (inactive),-0.389,-0.817 (inactive),-0.138,-0.0751,-0.963,-0.0214
COc1ccc([Si](C)(C)[C@H]2[C@H](CCn3cc([C@H](O)c4ccccc4)nn3)O[C@@]3(C(=O)N(Cc4ccc(N5C(=O)c6cccc7cccc5c67)cc4)c4ccccc43)[C@@H]2C)cc1,0.193,-0.241,-0.159,0.595,-0.715,0.45,1.1,-3.35 (inactive),-0.403,-0.0994,0.643,0.642 (inactive),1.17 (inactive),2.55 (inactive),0.277,0.021 (inactive),-0.0674,-0.162,-0.0817,-0.285
